Our source for the Potency values is PubChem BioAssay AID504432 (National Center for Advancing Translational Sciences (NCATS), 2011).

The experiment is described as follows: Confirmation Concentration-Response Assay for lipid storage modulators: for probe SAR round 2. Particulars: Drosophila S3 cells, BODIPY lipid droplet fluorescence, 18-24 h. The text has this: NIH Molecular Libraries Probe Production Centers Network [MLPCN] NIH Chemical Genomics Center [NCGC] MLPCN Grant: 1 R03 MH085686-01 Assay Submitter (PI): Beller, Mathias; Max-Planck-Institut fur Biophysikalische Chemie NCGC Assay Overview: Storing lipids as a reservoir for energy or the anabolism of elementary metabolites is a common feature of probably all cells and is conserved from bacteria to humans. The universal cellular lipid storage organelle is the so-called lipid storage droplet (LD). Although ubiquitous, LDs share a simple structure composed of a hydrophobic core that harbors the storage lipids, which is shielded by a droplet-specific phospholipid monolayer to which proteins are attached. […]
We dispensed 4 uL of cells at 1.25 x 10^6 cells/mL into LoBase Aurora COC 1,536-well plates (black walled, clear bottom) with a bottle-valve solenoid-based dispenser (Aurora) to obtain 5,000 cells/well. […] Fluorescence was detected by excitation of the fluorophores with a 488-nm laser on an Acumen Explorer (TTP Lab Tech). […] Cells were detected using channel 3 (575- 640 nm) with 5-um width and 100-um depth filters. The ratio of the total intensity in PMT channel 1 over total intensity of channel 3 was also calculated. […]

Results filed as inconclusive are left out. The source made the active and inactive calls. Calls come from the whole dose curve; as a rule, active = well fitted inhibition curve with a large enough effect; inconclusive = small, poorly fitted or top-dose-only effect, or another doubt; inactive = flat fitted curve, though single readings scatter.

Take `CCC/C=C/C/C=C/C=C/C=N/NN=O`: the Potency is 2.81 µM (active).
